HIF activator: HIF pathway transcriptional activators, primary screen, cell-based, U2OS HRE-luciferase, luminescence; activation, % at 7.5 µM (by protocol); U2OS HRE-luciferase reporter; normalized: DMSO 0%, desferrioxamine 100%; actives 0.32% (n = 300,000); AID 1910, 2009;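 active means mean activation of at least 10% of the iron chelator positive control signal, with at least half of replicates also reaching 10%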
AI-2 QS mod: Vibrio harveyi AI-2 quorum sensing modulators, primary screen, JMH597 strain, luminescence/OD600 ratio. activity change, % at 7.5 µM. actives 0.4% (n = 300,000). AID 2094, 2009. Vibrio harveyi JMH597 AI-2 luminescence/OD600 ratio, 9 h; hits give low values; strain lacks LuxN and CqsS sensors; 0 = neutral-control median; in the data active means activity change below about -75%, passing the limit was not always enough;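 further: luminescence divided by OD600 gain over 9 h not by final OD600 alone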
ALR H2O2 inh: inhibitors of human ALR sulfhydryl oxidase, primary screen, biochemical, H2O2 detection, HRP-luminol luminescence, single point | inhibition, % (test concentration not listed) | actives 3.8% (n = 290,000) | AID 485317, 2010 | purified ALR, DTT oxidation;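 active means mean replicate inhibition above about 79%, with every replicate also reaching it, limit read from the data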
Target sequence (P55789 whole entry, looked up): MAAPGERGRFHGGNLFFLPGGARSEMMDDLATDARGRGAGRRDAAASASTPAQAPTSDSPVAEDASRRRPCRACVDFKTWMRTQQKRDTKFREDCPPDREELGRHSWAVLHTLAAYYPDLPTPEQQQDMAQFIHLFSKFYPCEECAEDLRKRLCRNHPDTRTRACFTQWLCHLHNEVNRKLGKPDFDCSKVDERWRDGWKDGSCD
Mot1-301 SUMO: yeast Mot1-301 growth rescue at high temperature, primary screen, SUMOylation pathway inhibitor project, S. cerevisiae, ATP luminescence, 38.5C | growth rescue, % at 18.8 µM | actives 1% (n = 320,000) | S. cerevisiae Mot1-301 growth rescue; percent above DMSO median, 100 means doubled;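 active means every valid replicate shows activation above 250% relative to neutral control wells; inactive means the rest, any valid replicate at or below 250%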
Each line names hits and unclear results; the compound was inactive in the other large screens. The list is not random: actives were taken first. Their share in the collection is about 4.8%.

O=C(O)CCCn1c(O)c(C=C2N=c3ccccc3=N2)sc1=S	none
Cc1cc(C)n(-c2ccc(C(=O)N3CCN(c4ccccn4)CC3)cc2)n1	none (no result: HIF activator, AI-2 QS mod)
COc1cc(CNc2ccc(N3CCCCC3)cc2)ccc1OCC(=O)NC(C)(C)C	ALR H2O2 inh 99
CCCCn1c(N)c(N(CCOC)C(=O)COC(=O)COc2cccc(C(C)=O)c2)c(=O)[nH]c1=O	none (no result: ALR H2O2 inh)
COC1=C(C)C(O)=C(C(=O)/C=C/c2ccccc2)C(=O)C1(C)C	ALR H2O2 inh 97
O=C(N/N=C(/CC(=O)c1cccs1)C(F)(F)F)c1ccc(O)cc1	ALR H2O2 inh 80
CCOc1ccc(CC(=O)N2CCN=C2SCc2ccc([N+](=O)[O-])cc2)cc1	ALR H2O2 inh 99
COc1ccc(Cn2nnnc2CN2CCCCCC2)cc1	none
COc1ccc(S(=O)(=O)N2CCN=C2SCc2cccnc2)cc1	ALR H2O2 inh 99
CN(C)c1ccc(CNC(=O)C2CCN(S(=O)(=O)c3ccc4c(c3)CCC(=O)N4)CC2)cc1	ALR H2O2 inh 91 (no result: HIF activator)
Nc1nc(CN2CCN(c3cccc(Cl)c3)CC2)nc(N2CCCc3ccccc32)n1	none
C#CCOCCOCCOCCNc1nc(N2CCN(C(=O)[C@H](CCCCN)n3cc([C@@H](N)[C@H](C)CC)nn3)CC2)nc(N2CCN(C(=O)[C@H](CCC(=O)O)n3cc([C@@H](N)CCSC)nn3)CC2)n1	none (no result: HIF activator, AI-2 QS mod, ALR H2O2 inh)
Cc1cccc(C)c1NC(=O)c1nc(S(=O)(=O)Cc2ccccc2)ncc1Cl	ALR H2O2 inh 97 (no result: Mot1-301 SUMO)
O=C(Cc1csc(N2CCOCC2)n1)N/N=C/c1ccc(O)c(O)c1O	none (no result: ALR H2O2 inh, Mot1-301 SUMO)
CCN(CCn1cccn1)C(=O)c1cc(COc2cc(C)ccc2C)on1	none
Cc1c(Cc2ccccc2)c(=O)oc2c(C)c(OCC(=O)N[C@@H](Cc3ccccc3)C(=O)O)ccc12	none (no result: ALR H2O2 inh)
C=CCn1c(C(C)NC(=O)c2ccccc2C)n[nH]c1=S (configuration not stated)	none
CCOc1ccc(OCCSc2ccc(S(=O)(=O)N3CCN(C)CC3)cn2)cc1	Mot1-301 SUMO 295 (no result: HIF activator, AI-2 QS mod)
CCOc1cccc(C(=O)Nc2ccc(N(CC)CC)cc2)c1	none (no result: ALR H2O2 inh)
CCOC(=O)c1ccc(C(=S)N2CCCC2)cc1	none (no result: ALR H2O2 inh, Mot1-301 SUMO)
CC(C)Cc1nc2ccc(N)cc2[nH]1	ALR H2O2 inh 100
CC(NC(=O)c1ccc(NC(=O)CC2SC(N3CCCC3)=NC2=O)cc1)c1ccc(F)cc1 (configuration not stated)	none (no result: HIF activator, AI-2 QS mod)
O=C(O)c1cccc(-n2c(O)c(C=C3N=c4ccccc4=N3)sc2=S)c1	ALR H2O2 inh 99
Cc1ccc2nc(SCC(=O)Nc3ccc4c(c3)OCCO4)[nH]c2c1	none
CCn1c(SCC(=O)Nc2nc3c(s2)CCCC3)nnc1-c1ccccc1	none
Cc1oc(-c2ccc(Cl)cc2)nc1CS(=O)CC(=O)NC1CCCCC1 (configuration not stated)	ALR H2O2 inh 97
Cc1cc(N2CCN(c3ccccc3)CC2)nc(N)n1	ALR H2O2 inh 98
O=C(Nc1ccc(C(=O)Nc2ccccc2Cl)cc1)c1cccnc1	none (no result: HIF activator)
c1ccc2c(c1)Nc1cc3ccccc3cc1S2	none
C/C(=C\C(=O)OCC(=O)NCc1ccccc1)C(=O)OCC(=O)NCc1ccccc1	HIF activator 440.9
Cc1cccc(-c2n[nH]c(=S)n2/N=C/C=C/c2ccco2)c1	ALR H2O2 inh 97
COc1ccc(CC(=O)N/N=C(\C)CC(=O)Nc2ccc3c(c2)OCCO3)cc1	none (no result: ALR H2O2 inh)
Cc1cccc(CS(=O)(=O)c2ncc(Cl)c(C(=O)NCc3ccccc3)n2)c1	none
Cc1ccccc1NC(=O)Cc1nc(CCl)cs1	ALR H2O2 inh 92
Cc1ccc(CSC2=NCCN2C(=O)c2ccc([N+](=O)[O-])cc2)cc1	none
COc1cccc(C2NC(=O)c3sc(=S)n(-c4ccccc4)c3N2)c1 (configuration not stated)	ALR H2O2 inh 97
COc1ccc(CCNC(=O)CN2C(=O)C(=O)N(C3CCCC3)C2=O)cc1OC	none (no result: HIF activator, AI-2 QS mod)
COc1ccc(/C(N)=N/OC(=O)CSc2ccc(C)cc2)cc1OC	none
